# Measurements as given in PubChem BioAssay (EPA / NIEHS).
# Results filed as inconclusive are left out. Calls of active or inactive are those of the source. The calls were made as follows: active = hit-call score of the fitted dose curve at least 0.9, where 1 is the maximum; inconclusive = response in the unintended direction; inactive = score below 0.9.
# Experiment: Tanguay_ZF_120hpf_YSE_legacy: (Legacy) Oregon State University Tanguay Lab 120 Hour Post-fertilization zebrafish Assay for Yolk Sac Edema (AID 2283634);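 as to AC50: actives raise the incidence of yolk sac edema above the DMSO baseline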
# Procedure: Tanguay_ZF_120hpf_legacy is a whole embryo, multiplexed endpoint assay using zebrafish larvae exposed for 120 hours post fertilization on a 96-well plate.Tanguay_ZF_120hpf_YSE_legacy is one of one assay component(s) measured or calculated from the Tanguay_ZF_120hpf_legacy assay. It is designed to make measurements of zebrafish development as detected with brightfield microscopy of developing zebrafish embryos.Data from the assay component Tanguay_ZF_120hpf_YSE_legacy was analyzed into 1 assay endpoints. This assay endpoint, Tanguay_ZF_120hpf_YSE_legacy, was analyzed in the positive analysis fitting direction relative to DMSO as the negative control and baseline of activity. Using a type of morphology reporter, gain-of-signal activity can be used to understand changes in developmentals as they relate to the whole embryo. To generalize the intended target to other relatable targets, this assay endpoint is annotated to the zebrafish development intended target family, where the subfamily is extra-embryonic membrane development.
# Zebrafish husbandry: Tropical 5D wild-type adult zebrafish were housed in at an approximate density of 1000 per 100 gallon tank at the Sinnhuber Aquatic Research Laboratory, Oregon State University, Corvallis, OR. Each tank was kept at standard laboratory conditions of 28C on a 14-h light/10-h dark photoperiod in fish water consisting of reverse osmosis water supplemented with a commercially available salt (Instant Ocean). Spawning funnels were placed into the tanks the night prior, and embryos were collected and staged. To increase bioavailability, the chorion was enzymatically removed using pronase (63.6mg/ml, >/= 3.5U/mg, Sigma-Aldrich: P5147) at 4 hours post fertilization (hpf) using a custom automated dechorionator.Chemical exposures: Six hpf dechorionated embryos were placed 1 embryo per well in a 96-well plate prefilled with 90 ul of EM using automated embryo placement systems (AEPS). Ten microliters of each row of dilution plate 2 was added to 2 exposure plates. The final DMSO concentration used was 0.64% (vol/vol). Thirty-two embryos were also exposed to 5uM trimethyltin chloride (positive control). Plates were sealed to prevent evaporation and foil covered to reduce light exposure and kept in a 28C incubator. Embryos were statically exposed until 120 hpf. At 24 hpf, embryos were assessed for photomotor response using a custom photomotor response analysis tool (PRAT) and for developmental toxicity endpoints (MO24: mortality at 24 hpf, DP: developmental progression, SM: spontaneous movement, and NC: notochord distortion). At 120 hpf, locomotor activity was measured using Viewpoint Zebralab and assessed for 18 endpoints. Zebrafish acquisition and analysis program (ZAAP), a custom program designed to inventory, acquire, and manage zebrafish data, was used to collect developmental endpoints as either present or absent (i.e., binary responses were recorded). If mortality occurred for an embryo (at either 24 or 120 hpf), the non-mortality endpoints were not measured.
Compound,outcome,AC50
CCNc1nc(Cl)nc(NC(C)(C)C)n1,inactive,
Cc1ccc(O)cc1C,inactive,
Nc1cc2c3c(c1)C(c1ccccc1)=N[C@@H](NC(=O)c1cccnc1)C(=O)N3CC2,inactive,
O=[N+]([O-])c1ccc(Cl)c(Cl)c1,inactive,
c1ccc2c(c1)Nc1ccccc1S2,inactive,
CN(C)C(=O)Cl,inactive,
CCCCN(CCCC)N=O,inactive,
O=C(O)C1C(C(=O)O)C2(Cl)C(Cl)=C(Cl)C1(Cl)C2(Cl)Cl (centres undefined),inactive,
CCCCCCCc1ccc(O)cc1,inactive,
[N-]=[N+]=[N-],inactive,
CC(C)(C)c1ccc(O)cc1,inactive,
Cc1cccc(N)c1,inactive,
Cc1ccc([N+](=O)[O-])cc1C,inactive,
CCCN(CCC)c1c([N+](=O)[O-])cc(C(C)C)cc1[N+](=O)[O-],inactive,
c1cc2c3c(cccc3c1)CC2,inactive,
CCC1(c2ccccc2)C(=O)N=C(O)NC1=O (centres undefined),inactive,
CCC(C)(C)c1ccc(O)cc1,,51.1 µM (active)
ClC(Cl)c1ccccc1,inactive,
Nc1ccc2ccccc2c1,,34.8 µM (active)
CCCCN(CCCC)SN(C)C(=O)Oc1cccc2c1OC(C)(C)C2,inactive,

Compound,outcome,AC50
CC(Cc1ccc(OCC(=O)O)cc1)NCC(O)c1csc(C(F)(F)F)n1 (centres undefined),inactive,
OCC1CO1 (centres undefined),inactive,
O=P1(N(CCCl)CCCl)NCCCO1 (centres undefined),inactive,
ClC(Cl)(Cl)c1ccccc1,inactive,
O=C(O)C(Cl)Cl,inactive,
COCCOCCO,inactive,
CC(Cl)(Cl)C(=O)O,inactive,
CCN(CC)c1ccccc1,inactive,
c1ccc(OP(Oc2ccccc2)Oc2ccccc2)cc1,inactive,
CCOC(=O)c1ccccc1C(=O)OCC,inactive,
ClC1=C(Cl)C2(Cl)C3C(Cl)C(Cl)CC3C1(Cl)C2(Cl)Cl (centres undefined),inactive,
CSC(C)(C)C=NO,inactive,
O=P(Oc1ccccc1)(Oc1ccccc1)Oc1ccccc1,inactive,
CC(C)(C)OOC(C)(C)C,inactive,
CCOc1ccc(C(C)(C)COCc2cccc(Oc3ccccc3)c2)cc1,inactive,
CCOP(=S)(OCC)SCSCC,inactive,
O=[N+]([O-])c1ccccc1,inactive,
CCOS(=O)(=O)OCC,inactive,
CCCCc1ccccc1,inactive,
